Laboratory results reported in PubChem BioAssay AID1851 (National Center for Advancing Translational Sciences (NCATS), 2009).
The campaign covered roughly 16,000 compounds. About 5,700 (36%) were called active. About 24% were inconclusive and are not listed. Some of the results follow. The source holds several records for some structures; these can differ, active in one and inactive in another. Values without a mark were called inactive. The call rests on the fitted dose curve; in most records, active means well fitted curve in the direction sought with a large enough effect; inconclusive means small, poorly fitted or top-dose-only effect, or effect the other way; inactive means no such curve, though single readings can be large or run the other way.

target: Cytochrome P450 1A2 (Homo sapiens) (UniProt P05177); test: Cytochrome panel assay with activity outcomes; conditions: recombinant CYP, pro-luciferin dealkylation, luminescence, p450-cyp1a2; series mostly up to 57.1 µM
Sequence (P05177 whole entry, looked up): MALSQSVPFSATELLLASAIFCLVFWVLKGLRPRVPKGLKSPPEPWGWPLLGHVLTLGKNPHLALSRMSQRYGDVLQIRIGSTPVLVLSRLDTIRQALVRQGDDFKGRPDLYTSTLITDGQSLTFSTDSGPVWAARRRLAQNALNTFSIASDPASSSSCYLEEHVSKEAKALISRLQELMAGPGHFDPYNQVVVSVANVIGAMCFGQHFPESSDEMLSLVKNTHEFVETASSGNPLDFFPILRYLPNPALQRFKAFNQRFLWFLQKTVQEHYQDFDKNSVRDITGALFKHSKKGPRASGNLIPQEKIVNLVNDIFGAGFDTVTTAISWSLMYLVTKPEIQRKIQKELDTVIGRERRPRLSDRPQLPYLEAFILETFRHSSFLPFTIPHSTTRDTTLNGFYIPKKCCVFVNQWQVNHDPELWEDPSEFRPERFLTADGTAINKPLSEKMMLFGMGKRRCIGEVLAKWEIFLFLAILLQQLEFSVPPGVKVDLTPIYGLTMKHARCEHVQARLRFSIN
On the % scale 0 is the no-effect control and ±100 the full control effect.

| SMILES | AC50 | activity, negative = inhibition |
| --- | --- | --- |
| Nc1c(OCC(=O)O)ccc2cc(S(=O)(=O)O)ccc12 |  | -5.41% [at 11.4 µM] |
| COc1ccc(Nc2nnc(-c3ccc(N4CCOCC4)c([N+](=O)[O-])c3)c3ccccc23)cc1 | inactive |  |
| Clc1cccc(Cl)c1NC1=NCCN1 | inactive |  |
| Cc1cc(C(=O)OC2CCOC2=O)c2ccccc2n1 (stereo not drawn) | 2.82 µM (active) |  |
| N#Cc1c(-n2ccnc2)cccc1-n1ccnc1 | 2.51 µM (active) |  |
| Cc1nn(-c2ccccc2)c(C)c1/C=N/NC(=O)c1cc(-c2ccc(Cl)s2)[nH]n1 | 14.1 µM (active) |  |
| O=C1CCCC=C1[C@H](O)c1ccc([N+](=O)[O-])cc1 |  | -7.01% [at 11.4 µM] |
| Cc1cc(OC(=O)c2cc(F)c(F)cc2Cl)nc(C)n1 | inactive |  |
| COC(=O)C1=C(CSc2nncn2C)NC(=O)NC1c1ccc(F)cc1 (stereo not drawn) | inactive |  |
| Cc1ccc(CNC(=O)CCNS(=O)(=O)c2ccc3c(c2)c(=O)n(C)c(=O)n3C)cc1 | inactive |  |
| O=C(O)c1cc(S(=O)(=O)NCC2CCCO2)ccc1Cl (stereo not drawn) | inactive |  |
| CO[C@H]1COC(=O)CCC[C@H](C)[C@@H](OC)COC(=O)C/C=C\[C@@H]1C |  | -4.49% [at 11.4 µM] |
| Cn1c(=O)c(-c2ccc(Cl)cc2)nc2cnc(N3CCOCC3)nc21 | 2.51 µM (active) |  |
| O=C(NCC1CCCO1)c1cc(-c2ccc(Cl)cc2Cl)on1 (stereo not drawn) | 2.51 µM (active) |  |
| CC(C)(Oc1ccc([C@@H]2CC2(Cl)Cl)cc1)C(=O)O | inactive |  |
| Cc1cnc(CNc2ccnc(-c3cccc(NS(C)(=O)=O)c3)n2)cn1 | 20 µM (active) |  |
| COc1ccc(C(C(=O)NC2CCCCC2)N(C(=O)CCCC(=O)Nc2ccccn2)c2ccc3c(c2)OCCO3)cc1 (stereo not drawn) | inactive |  |
| CCOc1ccc(-n2c(N)c(C(=O)NCc3cccnc3)sc2=S)cc1 | inactive |  |
| COC(=O)[C@@]1(Cc2ccccc2)[C@H]2c3cc(C(=O)N4CCCC4)n(Cc4ccc(S(C)(=O)=O)cc4)c3C[C@H]2CN1C(=O)c1ccccc1 | inactive |  |
| O=C(Nc1cccc2ncccc12)c1ccc(-c2ccc(Br)cc2)o1 | 0.501 µM (active) |  |
| CS(=O)(=O)N1CCC2(CCN(C(=O)Nc3cccc(F)c3)CC2)CC1 | inactive |  |
| Cc1ccccc1C1C(C#N)=C2N=C(N)c3c(sc4c3CCCCC4)N2C2=C1C(=O)CC(C)(C)C2 (stereo not drawn) | inactive |  |
| COC(=O)c1ccc(NC(=S)NC2CCCCC2)cc1 | 14.1 µM (active) |  |
| O=C(OCc1ccc(Cl)cc1Cl)c1cccnc1Cl | 1 µM (active) |  |
| Cc1ccc(C(=O)NNC(=O)C2CCCN(c3ncccn3)C2)cc1 (stereo not drawn) | inactive |  |

| SMILES | AC50 | activity, negative = inhibition |
| --- | --- | --- |
| CC(=O)N1CCN(S(=O)(=O)c2ccccc2)C1c1ccccc1 (stereo not drawn) | inactive |  |
| CC[N+](CC)(CC)CC | inactive |  |
| Nc1nc2c(nc(Br)n2[C@@H]2O[C@H]3COP(=O)(O)O[C@@H]3[C@H]2O)c(=O)[nH]1 | inactive |  |
| Nc1ccc(N=Nc2ccc(-c3ccc(O)cc3)cc2)c2ccc(S(=O)(=O)O)cc12 |  | -17.8% [at 2.29 µM] |
| CC1=C(C#N)C(NC(=O)C2CCCCC2)(C(F)(F)F)C(=O)N1 (stereo not drawn) | inactive |  |
| Cc1n[nH]c(=O)[nH]c1=O | inactive |  |
| C=CCNC(=O)c1cccn1-c1ccsc1C(=O)OC | inactive |  |
| COc1ccc(CCNC[C@H](O)c2ccc(O)cc2)cc1OC | inactive |  |
| Cn1nc(C(F)(F)F)c(/C=N/OC(=O)c2ccccc2Cl)c1SCc1ccc(Cl)cc1 | 2.82 µM (active) |  |
| COc1ccc(NC(=O)C(=O)NNC(=O)c2cccs2)c(OC)c1 | inactive |  |
| CN(C)S(=O)(=O)c1cccc(NC(=O)COC(=O)c2ccc(Br)o2)c1 | 14.1 µM (active) |  |
| COc1ccccc1CN1C(=O)c2ccncc2C1=O | 14.1 µM (active) |  |
| COC(=O)CCC(=O)Nc1cccc(C(=O)Nc2cccc(Cl)c2)c1 | 4.47 µM (active) |  |
| CCOc1ncccc1C(=O)OCC(=O)Nc1cc(C)ccc1C | 10 µM (active) |  |
| Nc1nc(-c2cccs2)cs1 | 7.08 µM (active) | -30.1% [at 2.29 µM] |
| Cc1nc(SCC(=O)NCCc2ccc(Cl)cc2)nc(C)c1C | 20 µM (active) |  |
| C=C(C)c1cccc(C(C)(C)NC(=O)Nc2cc(C)ccc2OC)c1 | 11.2 µM (active) |  |
| Cc1nc(C(=O)Nc2ccc(Cl)cc2Cl)nn1-c1cc(OC(C)C)c(Cl)cc1Cl | inactive |  |
| COc1ccc(CNC(=O)C(c2ccc(C)cc2)N(Cc2cccs2)C(=O)c2ccc3c(c2)OCCO3)cc1 (stereo not drawn) | inactive |  |
| COc1cnc(NS(=O)(=O)c2ccc(N)cc2)nc1 | inactive |  |
| COC(=O)c1cc2c(ccn2-c2ccc(F)cc2)n1C(C)C | 1 µM (active) |  |
| Cc1nc(SCC(=O)Nc2ccc(N3CCOCC3)cc2)nc(C)c1C | inactive |  |
| O=C(c1c(O)c2ccc(Cl)cc2[nH]c1=O)C1CC1 | 0.0794 µM (active) |  |
| CN(C)C(=O)c1ccc(-n2nc(C(F)(F)F)c3c2CCCC3)cc1 | 22.4 µM (active) |  |
| COc1ccc(-c2nnc3n2N=C(C)CS3)cc1 | 1.41 µM (active) |  |

| SMILES | AC50 | activity, negative = inhibition |
| --- | --- | --- |
| Cc1ccccc1-n1nc2c(c1NC(=O)c1ccc(S(=O)(=O)N(C)C)cc1)CSC2 | inactive |  |
| O=C(c1cc(O)c(O)c([N+](=O)[O-])c1)c1ccccc1F | inactive |  |
| FC(F)(F)c1ccccc1-c1cncnc1NCc1cccnc1 | 20 µM (active) |  |
| NC(N)=NC(=O)Cc1c(Cl)cccc1Cl | inactive |  |
| O=S(=O)(c1ccccc1S(=O)(=O)N1CCCCC1)N1CCCCC1 | inactive |  |
| COc1ccc(Oc2ncc3nc(C)c(=O)n(Cc4cccs4)c3n2)cc1 | 10 µM (active) |  |
| O=C(CCN1CCOCC1)Nc1ccc(F)cc1F |  | -11.8% [at 11.4 µM] |
| COc1ccccc1/C=C/C=N/N1CCN(Cc2cccc3ccccc23)CC1 | 7.08 µM (active) |  |
| COc1ccc(C(=O)N2CCC3(CCN(C(=O)Nc4cccc(F)c4)CC3)CC2)cc1 | inactive |  |
| C1CCc2nnnn2CC1 |  | -4.71% [at 25.6 µM] |
| CO[C@@H]1COC(=O)C/C=C\[C@H](C)COC(=O)[C@H](C)NC(=O)C/C=C\[C@H]1C |  | -3.56% [at 11.4 µM] |
| O=C(NCCc1ccc(Cl)cc1)Nc1cccc(Cl)c1 | 4.47 µM (active) |  |
| O=C(O)c1ccccc1C(=O)Nc1ccc(S(=O)(=O)Nc2nccs2)cc1 | inactive |  |
| Nc1ccc(S(=O)(=O)Nc2ccccn2)cc1 |  | -9.64% [at 25.6 µM] |
| C=C1C(=O)C=C2CN(C(=O)c3ccccc3)[C@@](Cc3ccc(OC)cc3)(C(=O)OC)[C@@H]12 | 15.8 µM (active) |  |
| COc1ccccc1CCn1c(=O)c(-c2cccc(F)c2)nc2cncnc21 | 1.58 µM (active) |  |
| COc1ccc(C2CC(=O)CC(=O)C2n2cncn2)cc1 (stereo not drawn) | inactive |  |
| O=C(COc1ccc(-c2ccccc2)cc1)N/N=C/c1ccccc1Br | 5.01 µM (active) |  |
| COc1cc(NC(=O)c2c(F)cccc2F)nc(OC)n1 | 20 µM (active) |  |
| O=C(O)CCCC[C@H]1CCSS1 | inactive |  |
| O=C(CCCc1ccccc1)N1CCN(c2ccc([N+](=O)[O-])cc2)CC1 | inactive |  |
| C=C(NC(=O)C(=C)NC(=O)c1csc(C2=N[C@@H]3c4csc(n4)[C@@H]4NC(=O)c5csc(n5)[C@@H]([C@](C)(O)[C@H](C)O)NC(=O)[C@@H]5CSC(=N5)/C(=C/C)NC(=O)[C@@H]([C@H](C)O)NC(=O)c5csc(n5)[C@]3(CC2)NC(=O)[C@@H](C)NC(=O)C(=C)NC(=O)[C@@H](C)NC(=O)[C@@H]([C@@H](C)CC)N[C@H]2C=Cc3c([C@H](C)O)cc(nc3[C@@H]2O)C(=O)O[C@H]4C)n1)C(N)=O |  | -6.72% [at 25.6 µM] |
| Cc1cc2ccccc2n1CCNC(=O)C1CCCC1 | 1 µM (active) |  |
| CN(C)c1ccc(-c2cncnc2NCc2ccccc2)cc1 | 1 µM (active) |  |
| COc1ccc(CNc2ccnc(-c3ccc(N(C)C)cc3)n2)c(OC)c1 | 3.16 µM (active) |  |

| SMILES | AC50 | activity, negative = inhibition |
| --- | --- | --- |
| O=C(Cc1ccccc1[N+](=O)[O-])NCc1ccccc1Cl | inactive |  |
| Cc1c(CCC(C)C)c(-n2ccnc2C)n2c(nc3ccccc32)c1C#N | inactive |  |
| CC(C)NC(=O)N1CCCC2(CCN(C(=O)c3cc(C(F)(F)F)cc(C(F)(F)F)c3)CC2)C1 | inactive |  |
| CCCCc1n[nH]c2c1/C(=N/O)CC(c1ccccc1)C2 (stereo not drawn) | 0.398 µM (active) |  |
| COc1ccc(CNc2cc(-c3cccc(NS(C)(=O)=O)c3)ncn2)c(OC)c1 | 15.8 µM (active) |  |
| C/C(=N\NC(=S)Nc1cccc(C)c1)c1ccccc1 | 0.891 µM (active) |  |
| Cc1oc(-c2ccccc2F)nc1CSCC(=O)NCc1ccc2c(c1)OCO2 | 1.58 µM (active) |  |
| Clc1ccccc1-c1ccc2ncnc(NCc3cccnc3)c2c1 | 0.158 µM (active) |  |
| CC(C)(C)OC(=O)COc1cc(OCC(=O)OC(C)(C)C)c2c(=O)cc(-c3ccccc3)oc2c1 | inactive |  |
| CN(C)c1ncc2nc(-c3cccc(C#N)c3)c(=O)n(CCC#N)c2n1 | inactive |  |
| CN(C)c1ccc(/C=C2/C(=O)Nc3ccccc32)cc1 | 0.1 µM (active) |  |
| Cn1c(=O)c(-c2ccc(F)cc2)nc2cnc(N3CCOCC3)nc21 | 2.51 µM (active) |  |
| C[C@@H](c1ccccc1)N1C(=O)[C@@H]2[C@H]3C(=CC[C@H]2C1=O)C(=O)[C@H]1O[C@H]1[C@H]3O |  | -2.35% [at 11.4 µM] |
| Cn1c(=O)c2c(ncn2CN2CCN(Cn3cnc4c3c(=O)n(C)c(=O)n4C)CC2)n(C)c1=O |  | -18.2% [at 2.29 µM] |
| CCOC(=O)c1c(-c2ccc(C)cc2)csc1NC(=O)C1CC=CCC1C(=O)O (stereo not drawn) | 12.6 µM (active) |  |
| O=C(COC(=O)COc1ccccc1)Nc1ccc(OC(F)(F)F)cc1 | 20 µM (active) |  |
| COc1cc(/C=N/NC(=O)c2cccnc2)ccc1OC(=O)c1ccco1 | 12.6 µM (active) |  |
| Cc1cccc(OCC(=O)N/N=C\C=C\c2ccc3c(c2)OCO3)c1C | 5.01 µM (active) |  |
| CC1CCN(S(=O)(=O)c2ccc3c(c2)C(=NO)c2cc(S(=O)(=O)N4CCC(C)CC4)ccc2-3)CC1 | inactive |  |
| O=C(c1cc(-c2cccs2)on1)N1CCN(c2ccc(F)cc2)CC1 | 2.82 µM (active) |  |
| O=C(Cc1ccc(Cl)cc1)N1CCN(C(=O)c2ccco2)CC1 | inactive |  |
| CCOC(=O)/C(C#N)=C\N(C)C | inactive |  |
